This note sets out measurements from PubChem BioAssay (EPA / NIEHS).

“And” between values parts separate entries of the source, which are not always exact repeats. Identical values can stand only once. Some structures have more than one record in an assay (separate samples or runs), and their calls can disagree. The source made the active and inactive calls. Rule for the calls: active = hit-call score of the fitted dose curve at least 0.9, where 1 is the maximum; inactive = score below 0.9.

The nature of the assay: ATG_NFI_CIS: Attagene CIS-FACTORIAL HepG2 Assay for human Nuclear Factor I (NFI) (AID 2282989). To be noted: HepG2 cis-regulatory reporter, NFI response element transcription; actives raise or lower the signal. The method, then:
ATG_CIS is a cell-based, multiplexed-readout assay that uses HepG2, a human liver cell line, with measurements taken at 24 hours after chemical dosing in a 24-well plate.ATG_NFI_CIS is one of 52 assay component(s) measured or calculated from the ATG_CIS assay. It is designed to make measurements of mRNA induction, a form of inducible reporter, as detected with fluorescence intensity signals by Reverse transcription polymerase chain reaction (RT-PCR) and Capillary electrophoresis technology.Data from the assay component ATG_NFI_CIS was analyzed into 1 assay endpoint. This assay endpoint, ATG_NFI_CIS, was analyzed with bidirectional fitting relative to DMSO as the negative control and baseline of activity. Using a type of inducible reporter, measures of mRNA for gain or loss-of-signal activity can be used to understand the reporter gene at the transcription factor-level as they relate to the gene NFIA. Furthermore, this assay endpoint can be referred to as a primary readout, because this assay has produced multiple assay endpoints where this one serves a reporter gene function. To generalize the intended target to other relatable targets, this assay endpoint is annotated to the dna binding intended target family, where the subfamily is nuclear factor I.
Human liver HepG2 cells are transiently transfected with multiple reporter transcription units (MRTUs) in 6-well plates using FuGene 6 reagent (Roche; 3 ml FuGene/1 mg DNA). The MRTU constructs are regulated by a cis-regulating element (promoter). […] A major difference between the CIS and TRANS system is that in CIS activities of endogenous TFs are measured, whereas the TRANS assay evaluates changes in activities of exogenous, chimeric NR-Gal4 proteins. […] At the end of 24 hour incubation, total RNA was isolated using TriZol reagent (Invitrogen). The isolated RNA is then reverse-transcribed using oligo(dT) primer and Mo-MLV reverse transcriptase (Invitrogen) with DNAse I (Ambion) treatment for 30 min. The one-tenth of the produced cDNA was amplified by PCR using Taq DNA polymerase (Invitrogen) and two reporter sequence-specific primers. The PCR products were fluorescently labeled by primer extension with 6-arboxyfluorescein (6-FAM) 5'-labeled reporter sequence-specific primer (2 min at 95 C, 20 s at 68 C and 10 min at 72 C) and these products were digested with 5U of HpaI (New England Biolabs) for 2h at 37 C. The fragments were purified using Qiaquick PCR columns (Qiagen), analyzed on an ABI 3130xL genetic analyzer (Applied Biosystems) with peak positions identified by using a set of X-rhodamine (ROX)-labeled MapMarker1000 molecular weight standards (BioVentures). The raw capillary electrophoresis data was processed using Attagraph software (Attagene).
For the compound `CCCOC(=O)c1cc(O)c(O)c(O)c1`, the outcome was inactive.

Consider `CCCCOC(=O)CC(CC(=O)OCCCC)(OC(C)=O)C(=O)OCCCC`, for which the result was inactive. In the case of `CN1C(=O)CC[C@H]1c1cccnc1`, the compound was classed as inactive. As to `O=C=NCCCCCCN=C=O`, the result was inactive.

For the compound `c1ccc2ccccc2c1`, the call was inactive. Same read-out and setting: then `Cc1cn([C@H]2C[C@H](N=[N+]=[N-])[C@@H](CO)O2)c(=O)[nH]c1=O`, with “inactive”. The same measure, in the same setting: the same measure for `CO[C@H]1/C=C/O[C@@]2(C)Oc3c(C)c(O)c4c(O)c(c(/C=N/N5CCN(C)CC5)c(O)c4c3C2=O)NC(=O)/C(C)=C\C=C\[C@H](C)[C@H](O)[C@@H](C)[C@@H](O)[C@@H](C)[C@H](OC(C)=O)[C@@H]1C`: “inactive”. Take `CCCCCCCCCC(=O)O`: the call was inactive.

With `CN1C(=O)N(c2ccccc2Br)Cc2cnc(Nc3ccc4c(c3)OCC(CO)O4)nc21` (stereo not given), the result was inactive. In general, AC50 refers to the concentration at which the activity in the assay is half-maximal. On to `COc1cc(C(=O)NC2CCN(C)CC2)ccc1Nc1ncc2c(n1)N(C1CCCC1)CC(F)(F)C(=O)N2C`, for which the AC50 is 0.709 µM (active). On the same count and under the same terms, the same measure for `CC(C)(c1cc(Br)c(O)c(Br)c1)c1cc(Br)c(O)c(Br)c1`: 57.6 µM (active) and 54.7 µM (active). In the case of `CC[C@H](NC(=O)c1cc(F)ccc1NS(=O)(=O)c1cccc2cccnc12)c1ccccc1`, the compound was classed as inactive. `CCCCCCCCOc1ccc(C(=O)c2ccccc2)c(O)c1`: the compound was classed as inactive. In the case of `CCCCCCCC[Si](OCC)(OCC)OCC`, the AC50 was 155 µM (active) and the compound was classed as inactive. In the case of `CN(C)C(=O)C1(N2CCCCC2)CCN(CC[C@@]2(c3ccc(Cl)c(Cl)c3)CN(C(=O)c3ccccc3)CCO2)CC1`, the call was inactive. On the same count and under the same terms, then `O=C(O)Cc1cc(I)c(Oc2ccc(O)c(I)c2)c(I)c1`, with “inactive”. For the compound `CCCCOC(=O)c1ccc(O)cc1`, the AC50 is 100 µM (active) and the compound was called inactive. For the compound `Oc1ccccc1`, the call was inactive. The same measure, in the same setting: then `Cc1ncc(CO)c(CO)c1O`, with “inactive”; and `CC(C)(C)c1csc(-c2cc3cc(OCc4ccccc4CC(=O)O)ccc3o2)n1`, with “inactive”. Same read-out and setting: then `CCN(Cc1cccc(S(=O)(=O)O)c1)c1ccc(C(=C2C=CC(=[N+](CC)Cc3cccc(S(=O)(=O)O)c3)C=C2)c2ccccc2S(=O)(=O)[O-])cc1`, with “inactive”. Same read-out and setting: the same measure for `Cc1c2ccccc2c(C)c2c1ccc1ccccc12`: “inactive”. For the compound `O=CCCCC=O`, the compound was classed as inactive. `CCO[Si](CCCNC(N)=O)(OCC)OCC`: the compound was called inactive. Same read-out and setting: the same measure for `CCOC(=O)O[C@H](C)OC(=O)c1ccc2c(c1)cc(C(=O)NC1CCN(C(C)C)CC1)n2Cc1cc(-c2ccc(Cl)s2)on1`: “inactive”; for `NC(=O)c1nc(-c2cccc(-c3cc(F)ccc3OCC(F)(F)C(F)(F)F)c2)n[nH]1`: “inactive”. The same measure, in the same setting: the same measure for `C[C@]12CC[C@@H]3c4ccc(O)cc4CC[C@H]3[C@@H]1CC[C@H]2O`: “inactive”; for `OC12N=C(c3ccccc3)SC1Cc1cc(Cl)ccc12` (stereo not given): “inactive”. Still for that read-out and setting: the same measure for `Clc1cc(Cl)c2c(c1)N=C1CCCCCN1C2`: “inactive”; for `Cc1occc1C(=O)Nc1ccc(C(=O)N2CCC(F)(F)/C(=C\C(=O)N3CCC(N4CCCCC4)CC3)c3ccccc32)cc1`: “inactive”; for `C[C@]12CC[C@@H]3c4ccc(O)cc4CC[C@H]3[C@@H]1CCC2=O`: “inactive”. `O=C1O[C@H]([C@@H](O)CO)C(O)=C1O`: the compound was classed as inactive. As to `O=c1[nH]sc2ccccc12`, the AC50 is 45.9 µM (active). For the compound `CC(C)(C)c1cc(/C=C2\SC(N)=NC2=O)cc(C(C)(C)C)c1O`, the concentration at half-maximal activity (AC50) is 18.4 µM (active). Consider `CCCCCCCCOC(=O)c1cc(O)c(O)c(O)c1`, for which the compound was classed as inactive.

Take `CC(O)CC(C)(C)O` (stereo not given): the call was inactive. `Cc1oc2c(NC(=O)c3c(Cl)cccc3Cl)cccc2c1C(C)(C)O`: the call was inactive. The same measure, in the same setting: then `CCN(CC)C(=O)c1cc(S(=O)(=O)Cc2ccccc2)c(N2CCC(c3ccccc3)CC2)cc1N(CC)CCN(C)C`, with “inactive”.
